# Screening data deposited in PubChem by The Scripps Research Institute Molecular Screening Center.
# PME-1 inh = PME-1 inhibitors via competitive probe labeling, primary screen, biochemical, fluorescence polarization, FP-Rh probe, HTS; AID 2130, 2009; 0.53% of 320,000 active; inhibition, % at 5.9 µM; Protein phosphatase methylesterase 1 (Homo sapiens), Q9Y570; recombinant PME-1;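 active = inhibition above the campaign mean of all compounds plus 3 SD, cut at about 26% in these data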;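 note: competitive labeling of PME-1 active site by serine hydrolase directed probe; 0% = PME-1 with DMSO and 100% = wells lacking PME-1 enzyme; inhibitors block probe labeling so polarization falls and inhibition rises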
# Target sequence (Q9Y570 whole entry, looked up): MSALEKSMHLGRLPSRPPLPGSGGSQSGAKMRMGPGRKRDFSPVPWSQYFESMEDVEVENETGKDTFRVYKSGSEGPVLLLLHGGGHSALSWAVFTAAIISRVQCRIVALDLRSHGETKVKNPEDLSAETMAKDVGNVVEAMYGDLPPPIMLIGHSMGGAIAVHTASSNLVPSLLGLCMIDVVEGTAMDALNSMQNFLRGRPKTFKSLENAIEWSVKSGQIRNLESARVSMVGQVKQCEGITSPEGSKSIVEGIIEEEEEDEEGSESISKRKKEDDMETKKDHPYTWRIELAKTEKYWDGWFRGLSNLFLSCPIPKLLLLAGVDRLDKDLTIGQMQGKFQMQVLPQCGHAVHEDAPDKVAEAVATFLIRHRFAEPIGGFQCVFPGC
# GSTO1 counter = inhibitors of recombinant GSTO1, primary screen, counter-screen for RBBP9 inhibitor project, biochemical, fluorescence polarization | 1.1% of 300,000 active | Glutathione S-transferase omega-1 (Homo sapiens), P78417 | activity-based probe fluorescence polarization | inhibition, % at 5.96 µM;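 active = inhibition above the campaign mean inhibition plus 3 SD, cut at about 35% in these data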;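 note: 0% = GSTO1-1 with DMSO and 100% = wells lacking GSTO1-1 enzyme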
# Fam108B counter = mouse Fam108B serine hydrolase inhibitors, primary screen, counter-screen for RBBP9 inhibitor project, biochemical, fluorescence polarization; recombinant Fam108B, FP-Rh probe fluorescence polarization; inhibition, % at 9.51 µM; 0.33% of 300,000 active;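 active = inhibition above the screen mean inhibition plus 3 SD, computed separately per campaign, cut at about 18% in these data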;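 note: inhibitors lower polarization as less probe binds the enzyme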
# LYPLA1 counter = LYPLA1 inhibitors, primary screen, counter-screen for PME1 inhibitor project, biochemical, fluorescence polarization, FP-Rh probe ABPP; Acyl-protein thioesterase 1 (Homo sapiens), O75608; recombinant LYPLA1; inhibition, % at 5.9 µM; 0.16% of 320,000 active; AID 2174, 2009;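 active = inhibition above the mean of all tested compounds plus 3 SD, set per campaign, cut at about 14% in these data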;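 note: inhibitors block serine hydrolase probe labeling of LYPLA1 so polarization falls; 0% = enzyme with DMSO and 100% = wells lacking LYPLA1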
# PAD4 inh = human PAD4 inhibitors, primary screen, biochemical, fluorescence polarization, 1536-well format; recombinant PAD4, RCA probe fluorescence polarization; inhibition, % at 6.36 µM; 0.41% of 330,000 active;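 active = percent inhibition above a cutoff equal to the mean of all tested compounds plus 3 SD, cut at about 15% in these data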;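 note: 0% = PAD4 with RCA probe and DMSO and 100% = probe without PAD4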
# LYPLA2 counter = LYPLA2 inhibitors, primary screen, counter-screen for PME1 inhibitor project, biochemical, fluorescence polarization, FP-Rh probe ABPP. Acyl-protein thioesterase 2 (Homo sapiens), O95372. recombinant LYPLA2. inhibition, % at 5.9 µM. 0.38% of 320,000 active;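 active = inhibition above the screen-wide mean plus 3 SD, limit set per campaign, cut at about 26% in these data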;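 note: 0% = LYPLA2 with DMSO and 100% = wells lacking LYPLA2 enzyme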
# Target sequence (O95372 whole entry, looked up): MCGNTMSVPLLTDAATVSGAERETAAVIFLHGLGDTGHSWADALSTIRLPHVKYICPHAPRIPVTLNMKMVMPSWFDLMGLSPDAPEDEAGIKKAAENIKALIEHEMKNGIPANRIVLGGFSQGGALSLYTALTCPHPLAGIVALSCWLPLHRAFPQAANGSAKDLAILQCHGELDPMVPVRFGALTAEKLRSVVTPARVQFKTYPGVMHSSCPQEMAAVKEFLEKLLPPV
# PAD4 confirm = human PAD4 inhibitors, confirmation, biochemical, fluorescence polarization | shares compounds with PAD4 inh | recombinant PAD4, RCA probe fluorescence polarization | inhibition, % at 6.36 µM | 28% of 1,200 active | AID 488796, 2010;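 active = mean inhibition across replicates above the hit cutoff set by the earlier primary screen, cut at about 15% in these data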;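 note: inhibitors block active-site labeling by the probe so polarization falls; 0% = PAD4 with probe and DMSO and 100% = probe without PAD4 enzyme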
# Starred values were filed as active, the others as inactive; . = no result shown. Most compounds without a hit are left out; they make up all but 1.8% or so of the library.
SMILES,PME-1 inh,GSTO1 counter,Fam108B counter,LYPLA1 counter,PAD4 inh,LYPLA2 counter,PAD4 confirm
CNc1ccccc(-c2ccc3ccccc3n2)c1=O,0,23,13,-4,20*,-3,7
COc1ccc(NC(=O)Cn2c3ccc(OC)cc3c3nc4n(c(=O)c32)CCS4)cc1,0,3,1,0,2,-4,.
CN(CC(=O)Nc1ccc(F)cc1)C(=O)Cn1cnc2ccc([N+](=O)[O-])cc2c1=O,.,.,.,.,3,.,.
Cc1oc2cc(O)ccc2c(=O)c1-c1nncn1-c1ccccc1,14,7,9,10,18*,7,16*
CCOC(=O)c1ccccc1NC(=O)CN1C(=O)NC(C)(CCc2ccccc2)C1=O (stereo unspecified),-2,9,-6,-7,4,2,.
Cc1nnc(N/N=C/c2cccc(OCc3ccc(Cl)c(Cl)c3)c2)n1N,15,46*,7,3,33*,9,2
CCNC(=O)CC1C(=O)N(c2ccc(C)cc2)C(=O)N1CCOC (stereo unspecified),0,1,-1,-2,-4,-5,.
COc1cc(C2C(C#N)=C(N)Oc3n[nH]c(-c4cccnc4)c32)cc(Br)c1O (stereo unspecified),-2,14,-6,0,21*,-5,-4
CC(=O)Nc1nonc1NC(C)=O,3,-3,1,3,-1,-3,.
O=C(CSc1nncc2ccccc12)N1CCCCC1,-10,3,0,-4,17*,2,4
CC(=NC1CCCC1)c1c(C)[nH]n(-c2nc3ccccc3s2)c1=O,-4,-13,-4,-7,19*,0,17*
CCC(=O)Nc1ccc(C(=O)CN2C(=O)NC3(CCCCCC3)C2=O)cc1,-4,.,.,-6,30*,1,-3
O=C(NC1(O)C(=O)c2ccccc2C1=O)c1c(Cl)cccc1Cl,10,79*,5,-2,24*,1,37*
O=S(=O)(CCSc1nc2ccccc2o1)c1nc2ccccc2s1,8,-4,0,0,17*,1,16*
Cc1ccc(CNC(=O)c2ccccc2-n2cnnn2)cc1,0,1,2,-1,3,-1,.
O=C(NC(Cc1ccccc1)C(=O)O)/C(=C/c1ccc(F)cc1)NC(=O)c1ccccc1 (stereo unspecified),-4,3,1,-1,-1,-1,.
CC(C)Oc1cccc(C(=O)C2CCCN(C(=O)c3cncs3)C2)c1 (stereo unspecified),-4,2,0,3,3,4,.
Cc1cccc(NC(=O)C(CC(C)C)NC(=O)C2CCC(C)CC2)n1 (stereo unspecified),-1,4,0,3,20*,6,2
O=[N+]([O-])c1cccc2ccc(/C=C/c3ccc(Cl)cc3)nc12,-6,-7,3,-2,2,-2,.
COc1ccc(OC)c(C2NC(=O)c3sc(=S)n(-c4ccccc4)c3N2)c1 (stereo unspecified),10,5,2,-4,22*,4,35*
O=[N+]([O-])c1ccc(C2CC(c3ccccc3)=Nc3ccccc3S2)cc1 (stereo unspecified),-2,3,4,-1,22*,0,3
CC1(C)Cc2ccccc2C(CSc2ccccc2C(=O)O)=N1,-4,12,3,-4,20*,0,20*
COc1ccc(CNC(=O)c2ccncc2)cc1,1,-2,-5,1,-4,4,.
CCOCCCNC(=S)N(CCO)Cc1cc2cc3c(cc2[nH]c1=O)OCCO3,-4,9,0,-2,23*,2,3
O=S(=O)(c1ccccc1)N1CCC(O)(CSc2ccc(F)cc2)CC1,-2,3,2,1,2,6,.
SMILES,PME-1 inh,GSTO1 counter,Fam108B counter,LYPLA1 counter,PAD4 inh,LYPLA2 counter,PAD4 confirm
COc1ccccc1N1CCN(C(=O)c2coc(=O)c(Br)c2)CC1,-2,-2,0,0,34*,-5,-1
O=C(O)c1ccccc1NS(=O)(=O)c1cccc(-n2sc3ccccc3c2=O)c1,0,-95,7,-1,43*,-6,33*
COC(=O)c1cc(NC(=O)Cc2ccc(OC)cc2)cc(C(=O)OC)c1,0,-1,3,0,21*,22,17*
Cc1cc(NC(=S)N(CCCN2CCN(C)CC2)Cc2ccco2)ccc1Cl,-3,4,-3,0,-3,1,.
CC(=O)C1=C(c2ccccc2)N(C(C)=O)n2c(C)nnc2S1,0,6,1,-1,68*,-4,59*
NC(=O)c1c(NC(=O)COC(=O)c2ccc(O)c(Cl)c2)sc2c1CCCC2,.,.,.,.,-13,.,.
Cc1cc(N/N=C/c2ccc(O)cc2O)c2ccccc2n1,0,8,-3,0,3,1,.
Cc1noc(C)c1S(=O)(=O)N(C)C[C@H]1Oc2c(NS(=O)(=O)c3cn(C)cn3)cccc2C(=O)N([C@H](C)CO)C[C@@H]1C,.,.,.,.,37*,.,6
CC(=O)c1ccc(Nc2c([N+](=O)[O-])ccc3nonc23)cc1,1,17,-2,2,-1,1,.
CCc1nnc(N/N=C/c2c(Cl)cccc2Cl)n1N,2,16,6,1,21*,1,2
Cc1cc(N(C)NC(=S)Nc2ccccc2)nc(C)n1,6,0,1,-3,52*,3,11
Fc1cccc2sc(Nc3nc4c(F)cccc4s3)nc12,11,-21,4,-7,-6,-5,.
CCC(C)n1c(NC(=O)c2ccccc2)c(C#N)c2nc3ccccc3nc21 (stereo unspecified),-5,24,-8,-5,29*,-11,-17
O=c1[nH][nH]c(=S)n1C1CCCCC1,0,1,-1,2,-3,0,.
CC1CCCC(C)N1C(=O)COc1ccc(F)cc1 (stereo unspecified),-1,3,-2,-2,-1,-4,.
O=C(CC1C(=O)NCCN1C(=O)c1ccc(F)cc1)OCc1ccccc1 (stereo unspecified),-13,-8,-8,-1,-1,-4,.
COc1ccc(/C=C/C(=O)N(C)C2CCS(=O)(=O)C2)cc1OC (stereo unspecified),-6,-3,-2,-4,15*,4,-5
Cc1ccc(N(Cc2cc(=O)[nH]c3ccccc23)C(=O)C(C)C)cc1,2,-16,5,-1,26*,6,24*
O=C(CSc1cccc[n+]1[O-])NC1CCCCC1,.,.,.,.,-3,.,.
CC(=O)Nc1ccc(NS(=O)(=O)c2ccccc2)c2ccccc12,-3,4,1,0,-5,0,.
CCCN(C(=O)Cn1ncc2c([nH]c3ccccc32)c1=O)c1ccccc1C,0,-1,-2,1,0,3,.
